Among the data in the supplement of paper PMC6555819 are PBM binding z-score values, retold here.

For the first assay, the system named is THRa homodimer (NR concentration 90 nM). The experiment in a line: PBM binding z-score (relative to random genomic background probes); higher = stronger binding; sequences stand for … in GC…GCGATTGACAGCGTAGAATGAAGG
The procedure, abridged: (§1)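 Probes were double-stranded and carried 34-nt variable regions with direct-repeat seeds, single-nucleotide variants, half-site ablations and random human genomic background sequences, printed on custom Agilent 4×180K protein-binding microarrays. Arrays were incubated 1 h with ligand-free nuclear receptor dimers in PBS pH 7.4, 2% milk, 0.02% Triton X-100, 1 mM DTT, 0.2 mg/mL BSA and 0.4 mg/ml salmon testes DNA. Antibodies against each partner (one per run) detected binding, and scanned fluorescence was regression-normalized. Binding z-scores use the random background probes as reference.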
Turning to GCGACTAGGGCATCAGCAGGTTACCATAACTTAA, the PBM binding z-score is 0.0227.

GATACAGTGTCAAGGCCAGAGTACGCGTATTGAT showed a PBM binding z-score of -0.196.

In the case of GCGACTGGGGCATCAGCAGGTTTCCATAACTTAA, the PBM binding z-score was -0.144.

Regarding CCGACTGGGGCATAAGGTTACCCTAAGCCAGCCC, the PBM binding z-score is 1.55.

AATACAGGGTCATCGTAGGCCAGCGTACGCACAG had a PBM binding z-score of 1.37.

As for GCGACTGGGGCATCAGCAGATTACCATAACTTAA, the PBM binding z-score is -0.286.

With GGACCGAGGGCAAAGTTGATAGCATCTGTCGACG, the PBM binding z-score was -0.484.

Take CGGACTAGGTCATTGACAGGACAGTGAATAGTAA: the PBM binding z-score came out at 0.733.

CGTCAAAGTTTAACTAAGGTAACGTAAAGCACGC had a PBM binding z-score of 1.99.

In turn, ATATGTAGGTTAGCTGGGGTCATACAGACTAGGC had a PBM binding z-score of 3.83.

In the case of GCGGCTAGGTCAACTGATGGTCAGCTAAAGCTCG, the PBM binding z-score is 0.698.

Sequence CAGCCTAGGTCATGGCCAGTATAGGAGGAACGTT gave a PBM binding z-score of 0.965.

Take CCTAGTTGGTCAAGGCCACACACGCTATAGGTAC: the PBM binding z-score turned out to be 1.18.

For CCTTACGGGTCAACGTTATAGCACGGGTGGTACG, the PBM binding z-score is -0.182.

As for TCTTGTAGATCAAACAGGTTAAGAAAGCCTGAGT, the PBM binding z-score is -0.548.

With CCTAGTTGGTCAGGAGGTCACACTCCGGATATGA, the PBM binding z-score is 2.46.

Turning to TCTAGCAGGCGAGAGGGTCACTCAAGAGGTACGG, the PBM binding z-score was -0.333.

As for CGAACGAGGGCATGAGTTGATAGCGAATGCCGAT, the PBM binding z-score was -0.229.

In the case of TCATATAGGTAAAAGGTGAAAGTAGGTGTGGTAA, the PBM binding z-score was found to be 0.852.

ACAGACAGGTGAGTGAAGGTAGCTCAGCTGGACG displayed a PBM binding z-score of -0.539.

In turn, CAAACTAGGTCACAGAGGTCAAAGACCGTGCGTA gave a PBM binding z-score of 2.81.

With TGTCAAAGTTCAAAGGTAACGGAAGTATCCACAC, the PBM binding z-score came out at 0.158.

Regarding CATTACGGGTCACGAGGTTATAGCACGACGAGCG, the PBM binding z-score stood at 1.56.

In turn, ATCTCTAGGTAAAGTTCAGTTAAAGATCGATAGA returned a PBM binding z-score of 0.842.

With CCTACGGGGCCATTCAGAGGTCATTGATCATATG, the PBM binding z-score came out at 1.77.

The sequence AGAATGAGGTTAATATCAGGGAAACAGAATACAT registered a PBM binding z-score of 0.795.

In turn, CCGACTGGGCCAAGGTCATTGATCAGTCAAAGCA came in with a PBM binding z-score of 2.09.

As for CCTCAGAGGACAGAAGGTCAGAGCTGTCCGCTTT, the PBM binding z-score was -0.0422.

As for CGAACTAGGTCATCCAGGAAAGTGAATACATTGA, the PBM binding z-score came out at 0.863.

For the sequence ACTATTAGTTGAGACGAGTGCAACCGATAGGTTG, the PBM binding z-score is -0.775.

GCTTACGGGTCAAAGGTTATAGCGTGAATAGAAT had a PBM binding z-score of 0.134.

As for ACTATTAGTTGACTTAGGGCAACCGGTACGACGC, the PBM binding z-score was found to be 0.512.

For the sequence AGATTGAGGTTATACGTAGATCAGGGAAGAAAGT, the PBM binding z-score came out at 0.943.

With CCTACTAGGTCAATGGTCAGCTAAAGCAGCTCGC, the PBM binding z-score is 0.868.

The sequence ATCTGTAGGTAACAAGTTCAGTGAAAGAGAGGAC displayed a PBM binding z-score of 0.755.

The sequence CAAACTAGGTCAACAGGTCAAAGTCCGCTTCCCG yielded a PBM binding z-score of 1.9.

For the sequence TCTCGGAGGACACGAAAGGTTAGAGCTCGACATC, the PBM binding z-score was 0.435.

GCTTGTATATCAAGGTTAAGAAAGACTAAGCTAA had a PBM binding z-score of -0.21.

Sequence TCCGCTAGGTCAACGATGGTCAGCTAATCTGCTA registered a PBM binding z-score of 1.03.

In the case of CCTATGAGTTGACCATAAGGGCAACCGAAGCTCG, the PBM binding z-score is 1.04.

For a further assay, the system named is VDR:RXRa (NR concentration 270 nM, RXRa partner concentration 90 nM). Described as above. In a few lines: as §1
Regarding GATACAGTGTCAAGGCCAGAGTACGCGTATTGAT, the PBM binding z-score was 0.126.

GCGACTGGGGCATCAGCAGGTTTCCATAACTTAA gave a PBM binding z-score of -0.402.

In turn, CCGACTGGGGCATAAGGTTACCCTAAGCCAGCCC returned a PBM binding z-score of 0.27.

On to AATACAGGGTCATCGTAGGCCAGCGTACGCACAG, for which the PBM binding z-score was 5.21.

On to GCGACTGGGGCATCAGCAGATTACCATAACTTAA, for which the PBM binding z-score is -0.562.

Consider GGACCGAGGGCAAAGTTGATAGCATCTGTCGACG, for which the PBM binding z-score was found to be 0.837.

CGTCAAAGTTTAACTAAGGTAACGTAAAGCACGC: the PBM binding z-score amounted to 0.861.

In turn, ATATGTAGGTTAGCTGGGGTCATACAGACTAGGC registered a PBM binding z-score of 6.08.

Sequence GCGGCTAGGTCAACTGATGGTCAGCTAAAGCTCG gave a PBM binding z-score of 1.28.

Consider CAGCCTAGGTCATGGCCAGTATAGGAGGAACGTT, for which the PBM binding z-score was found to be 1.84.

Regarding CCTAGTTGGTCAAGGCCACACACGCTATAGGTAC, the PBM binding z-score was 0.31.

In the case of CCTTACGGGTCAACGTTATAGCACGGGTGGTACG, the PBM binding z-score amounted to 3.03.

Regarding TCTTGTAGATCAAACAGGTTAAGAAAGCCTGAGT, the PBM binding z-score was 0.979.

The sequence TCTAGCAGGCGAGAGGGTCACTCAAGAGGTACGG gave a PBM binding z-score of 1.49.

Sequence CGAACGAGGGCATGAGTTGATAGCGAATGCCGAT showed a PBM binding z-score of 1.21.

The sequence TCATATAGGTAAAAGGTGAAAGTAGGTGTGGTAA returned a PBM binding z-score of 1.93.

ACAGACAGGTGAGTGAAGGTAGCTCAGCTGGACG: the PBM binding z-score is -0.56.

CAAACTAGGTCACAGAGGTCAAAGACCGTGCGTA showed a PBM binding z-score of 7.76.

Take TGTCAAAGTTCAAAGGTAACGGAAGTATCCACAC: the PBM binding z-score is 5.14.

Take CATTACGGGTCACGAGGTTATAGCACGACGAGCG: the PBM binding z-score was 5.57.

ATCTCTAGGTAAAGTTCAGTTAAAGATCGATAGA gave a PBM binding z-score of 1.82.

Regarding CCTACGGGGCCATTCAGAGGTCATTGATCATATG, the PBM binding z-score stood at 5.2.

Take AGAATGAGGTTAATATCAGGGAAACAGAATACAT: the PBM binding z-score came out at 1.04.

As for CCGACTGGGCCAAGGTCATTGATCAGTCAAAGCA, the PBM binding z-score amounted to 3.

With CGAACTAGGTCATCCAGGAAAGTGAATACATTGA, the PBM binding z-score was determined as 2.24.

The sequence ACTATTAGTTGAGACGAGTGCAACCGATAGGTTG yielded a PBM binding z-score of 0.942.

As for GCTTACGGGTCAAAGGTTATAGCGTGAATAGAAT, the PBM binding z-score was found to be 5.55.

Regarding AGATTGAGGTTATACGTAGATCAGGGAAGAAAGT, the PBM binding z-score was found to be 1.23.

CCTACTAGGTCAATGGTCAGCTAAAGCAGCTCGC displayed a PBM binding z-score of 1.45.

The sequence CAAACTAGGTCAACAGGTCAAAGTCCGCTTCCCG gave a PBM binding z-score of 4.87.

Turning to TCTCGGAGGACACGAAAGGTTAGAGCTCGACATC, the PBM binding z-score was 0.803.

In the case of GCTTGTATATCAAGGTTAAGAAAGACTAAGCTAA, the PBM binding z-score amounted to 0.325.

TCCGCTAGGTCAACGATGGTCAGCTAATCTGCTA returned a PBM binding z-score of 1.45.

Take CCTATGAGTTGACCATAAGGGCAACCGAAGCTCG: the PBM binding z-score turned out to be 0.81.
